Only some compounds are listed: those with a hit (about 4.7% of all), similar ones and a draw of the others.
D1 ag – Allosteric Agonists of the Human D1 Dopamine Receptor: qHTS; activation, % at 2 µM; D(1A) dopamine receptor (Homo sapiens), P21728; HEK293 T-REx D1 cells, calcium flux, agonist mode; actives 1% (n = 360,000); AID 504660, 2011; note: 0% is about no effect
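Inducible HEK293 T-REx D1 cells, force-coupled to calcium signalling, were plated at 4000 cells/well with tetracycline and held overnight at 30 C. After no-wash calcium dye loading, compound-evoked calcium rise over 180 s flagged agonists.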
D1 antagonist – Antagonist of Human D 1 Dopamine Receptor: qHTS; D(1A) dopamine receptor (Homo sapiens), P21728; HEK293 TREx D1 cells, calcium flux, dopamine EC80; active compounds read low; activity change, negative = inhibition, % at 10 µM; actives 3.2% (n = 360,000); in the data active = activity change below about -30%; note: % is set by controls: 0 for no effect and ±100 for the full control effect
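Cells carrying a force-coupled, tetracycline-inducible human D1 receptor report calcium flux. Each well gets a 10 s baseline, compound with 180 s monitoring, then an EC80 dopamine stimulus with a second 180 s kinetic read.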
D1 PAM – Potentiators of Human D1 Dopamine Receptor: qHTS. HEK293 TREx D1 cells, calcium flux, dopamine EC20 potentiation. actives 0.036% (n = 360,000). AID 504651, 2011. potentiation, % at 10 µM. D(1A) dopamine receptor (Homo sapiens), P21728; in the data active = potentiation above about 30%; note: 0% is about no effect
TRHR PAM – qHTS for Small Molecule Agonists and Allosteric Enhancers of Human TRH Receptor: Primary Screen for Enhancers; Thyrotropin-releasing hormone receptor (Homo sapiens), P34981; TRHR cells, fluo-8 calcium fluorescence, EC20 TRH enhancement; enhancement, % at 2 µM; actives 0.66% (n = 360,000); AID 493056, 2011; in the data active = enhancement above about 30%; note: 0% is about no effect
Target sequence (P34981 whole entry, looked up): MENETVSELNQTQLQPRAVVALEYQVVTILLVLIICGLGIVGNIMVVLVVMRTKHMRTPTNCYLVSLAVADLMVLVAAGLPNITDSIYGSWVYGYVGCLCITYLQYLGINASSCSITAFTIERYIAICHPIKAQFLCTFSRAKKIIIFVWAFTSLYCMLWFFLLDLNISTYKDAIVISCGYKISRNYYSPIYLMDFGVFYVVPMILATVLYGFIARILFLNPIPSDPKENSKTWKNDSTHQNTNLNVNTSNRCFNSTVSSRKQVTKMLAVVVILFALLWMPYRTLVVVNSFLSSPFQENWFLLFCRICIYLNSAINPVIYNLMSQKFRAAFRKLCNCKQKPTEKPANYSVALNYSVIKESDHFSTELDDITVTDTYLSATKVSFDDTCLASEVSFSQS
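TRHR-expressing cells loaded with fluo-8 calcium dye were read kinetically (ex 480/em 530) during compound addition, then stimulated with an EC20 of TRH (10 nM final). Enhancement of the Gq-mediated intracellular calcium response was scored.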
TRHR ag – qHTS for Small Molecule Agonists and Allosteric Enhancers of Human TRH Receptor: Primary Screen for Agonists; AID 493084, 2011; Thyrotropin-releasing hormone receptor (Homo sapiens), P34981; activation, % at 2 µM; actives 0.18% (n = 360,000); TRHR cells, calcium flux fluo-8, FDSS agonist mode; note: 0% is about no effect
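TRHR-expressing cells loaded with fluo-8 calcium dye; 23 nL library compound pin-transferred, kinetic FDSS fluorescence (Ex 480/Em 530) recorded about 180 s for agonist-induced calcium release, before a 10 nM TRH EC20 addition for potentiator mode.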
An asterisk follows results filed as active; x = no result shown. Cut-off read from the data, not from the text of the source, unless noted: active = activation above about 30%; inactive = the rest.

SMILES	D1 ag	D1 antagonist	D1 PAM	TRHR PAM	TRHR ag
COc1ccc(C(=O)NCC2COc3ccccc3O2)cc1S(=O)(=O)N1CCOCC1 (configuration not stated)	-0.1	-34.2*	-4.5	-2.7	-0.7
O=C(CN1CCC(C(=O)c2ccc(F)cc2)CC1)NCc1ccccc1F	6.4	-9.5	-10.2	1.5	-1.1
Cc1nc(NC(=O)c2ccco2)sc1C(=O)O	1.9	-34.7*	-3.5	27.6	0.6
CN(CCOc1ccccc1)CC(=O)Nc1ccc([N+](=O)[O-])cc1Cl	9.3	-1.8	-12.4	29.4	0.5
CCCCn1c(=O)c2oc3ccccc3c2n(Cc2cccc(C)c2)c1=O	3.0	10.0	-5.1	-2.7	0.2
COc1ccccc1Nc1sc(C(=O)c2ccc(C)cc2C)c(N)c1S(=O)(=O)c1ccccc1	6.5	-2.5	-4.1	-1.2	0.7
O=c1[nH]c2ccccc2nc1/C=C/c1ccccc1	3.8	-6.6	-6.0	1.2	2.1
Cc1ccc(Cl)cc1NC(=O)C1C2CCC(O2)C1C(=O)O (configuration not stated)	-1.3	-35.3*	-1.2	-2.2	0.2
CCC1(c2ccc(F)cc2)NC(=O)N(CC(=O)Nc2ccccc2C)C1=O (configuration not stated)	22.8	-6.0	-8.8	2.7	2.6
Cc1ccc(C(=O)Nc2ccccc2Sc2ccccc2)cc1	4.1	-8.1	-6.3	0.3	0.4
CN(CC(=O)NC(=O)NCc1ccccc1)Cc1ccc(Cl)c(Cl)c1	10.9	-6.3	-0.8	1.7	0.5
Cc1nn(C(=O)c2ccc(Cl)cc2)c(C)c1S(=O)(=O)N1CCOCC1	-0.3	2.2	-3.0	4.0	0.3
CCOC(=O)C1C(=O)NC(c2ccccc2)=NC1c1ccc(Cl)cc1 (configuration not stated)	0.8	-10.9	-0.5	-3.2	0.2
O=C(NCc1ccccc1CN1CCCC1)C1CCN(S(=O)(=O)c2ccc(F)c(F)c2)CC1	0.7	-16.7	-10.0	-8.8	0.6
CCOC(=O)C1=C(O)/C(=C\c2cc(C)n(-c3ccc(F)cc3)c2C)N=C1C	6.0	-32.2*	-2.1	0.5	4.1
O=C(Nc1noc2ccccc12)c1cccc(F)c1	1.2	4.2	-3.1	-6.2	1.3
CCOC(=O)c1nn(C)c(C)c1Cl	6.5	-44.1*	-7.2	7.0	0.1
Cc1ccccc1NC(=O)N1C2CCC1CC(O)(c1cccnc1)C2 (configuration not stated)	-0.2	-33.6*	-2.5	-3.6	-0.5
COc1ccc(N2CCN(C(c3ccccc3)c3nnc(-c4ccccc4Cl)o3)CC2)cc1 (configuration not stated)	-0.4	0.7	-7.9	-5.3	0.3
CSCC(=O)N1CCCC(CO)(Cc2ccccc2C)C1 (configuration not stated)	2.0	-52.7*	-2.5	9.6	-0.4
CCC(CC)C(=O)Nc1ccc2nc(SCC(=O)N3CCOCC3)sc2c1	-2.1	-6.5	0.3	-1.5	0.1
CCOc1ccc(CC(=O)NCCc2sc3nc(-c4ccc(F)cc4)nn3c2C)cc1	3.5	x	-3.2	43.1*	0.0
Cc1ccccc1CN1c2ccccc2-c2nc(SCC(N)=O)ncc2S1(=O)=O	4.6	8.6	-5.2	-1.6	-0.2
CC(=O)Nc1ccc(C(=O)OCC(=O)c2ccc(S(=O)(=O)N3CCCCC3)cc2)cc1	4.7	0.8	1.0	0.7	-0.5
CC(C(=O)Nc1ccc(F)c(F)c1F)N(C)CC(=O)Nc1ccccc1Br (configuration not stated)	0.5	-30.9*	-6.0	5.8	-0.3
SMILES	D1 ag	D1 antagonist	D1 PAM	TRHR PAM	TRHR ag
O=C(CSc1ccc(F)cc1)Nc1ccc2c(c1)C(=O)NC2=O	12.3	-37.4*	-10.4	4.5	-0.8
Cc1[nH]n(-c2ccccc2)c(=O)c1N=Nc1ccc2c(c1)OCO2	0.7	-35.5*	-8.9	-3.7	-1.7
Cc1cc(SCC(=O)OCC(=O)NCc2ccc3c(c2)OCO3)c(C)cc1Br	14.4	-38.4*	-1.6	2.7	0.6
COc1ccc(C(=O)c2oc3ccccc3c2NC(=O)c2nc(SC)ncc2Cl)cc1Cl	2.9	6.8	-1.4	-3.8	0.2
COC1CCCN(Cc2cn(C)nc2-c2ccc(Oc3ccccc3)cc2)C1 (configuration not stated)	2.5	-2.1	-1.8	-3.7	0.1
O=S(=O)(NCCC1=CCCCC1)c1ccc(Br)cc1	1.7	-30.1*	-10.8	-3.2	-0.3
O=C(Nc1cccnc1)Nc1ccccc1Cl	1.8	8.4	0.6	-11.2	0.7
CCCC1(c2ccccc2)NC(=O)N(CC(=O)NCc2ccc(OC)cc2)C1=O (configuration not stated)	0.5	-4.9	0.8	2.4	-0.9
O=C(NCc1ccco1)c1ccc([N+](=O)[O-])o1	4.6	-1.1	5.8	68.8*	0.4
Cc1cccc(-c2cc(C(=O)Nc3ccncc3)c3ccccc3n2)c1	-0.4	-41.1*	-6.9	-0.9	-0.1
COc1ccc(NC(=O)CSC2=Nc3ccccc3C3=NC(Cc4ccccc4)C(=O)N23)cc1 (configuration not stated)	10.8	-5.8	1.5	6.5	0.0
Cc1ccc(-n2ncc3c(Nc4cccc(C)c4C)ncnc32)cc1	-2.3	-32.4*	-3.0	-5.5	0.2
O=C(Nc1cccc(NC(=O)c2ccccc2Cl)c1)c1ccc([N+](=O)[O-])o1	6.3	-46.1*	-9.2	1.7	-0.6
COc1ccc(-c2cc(C(F)(F)F)n3nc(C(=O)N4CCCCC4)cc3n2)cc1	0.4	-10.8	-2.8	-4.8	0.4
CC1CCN(C(=O)C(=O)Nc2sc3c(c2C(=O)O)CC(C)(C)OC3)CC1	3.0	-58.2*	7.5	7.3	0.3
CNS(=O)(=O)c1cccc(C(=O)NCC(c2ccco2)N(C)C)c1 (configuration not stated)	0.4	-35.0*	0.6	-11.4	-0.2
Cc1ncoc1C(=O)N1CCCC(C(=O)c2cccc3ccccc23)C1 (configuration not stated)	-0.7	-0.7	-0.8	-1.3	-0.9
CCNc1nc2c(c(=O)n(Cc3ccccc3)c(=O)n2C)n1Cc1ccccc1	1.7	-3.5	0.5	39.3*	-0.1
CCCNC(=S)Nc1ccc(S(N)(=O)=O)cc1	0.4	3.8	7.7	11.1	-0.5
COCCn1c(SCC(=O)Nc2cc(Cl)ccc2OC)nc2c([nH]c3ccccc32)c1=O	1.6	-2.3	-2.0	-1.7	0.1
N#C/C(=C/c1ccc(C(=O)O)cc1)C(=O)NCc1ccccc1	3.5	-4.7	-9.6	-6.4	-0.1
COc1ccc(-c2noc(CNS(=O)(=O)c3ccc(NC(C)=O)cc3)n2)cc1	3.2	12.7	4.7	2.6	0.3

Screening data (PubChem)
